Results filed as inconclusive are left out. Activity calls are given as the source filed them. Calls come from the whole dose curve; as a rule, active = well fitted curve in the direction sought with a large enough effect; inconclusive = small, poorly fitted or top-dose-only effect, or another doubt; inactive = no such curve, though single readings can be large; an effect the other way counts as inactive or inconclusive.
Tests used:
[1] = MultiTox-Fluor Cytotoxicity Assay - LYMP1-003 - Live Cells (AID 962);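 note: cells exposed to compound for 16 hours at 37 °C; cytotoxic hits lower the live-cell protease signal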
Summary of the method: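 Acute cytotoxicity is scored as a drop in live-cell protease activity in human lymphoblastoid LYMP1-003 cells after 16 hr compound exposure at 37 C. AC50 values come from Hill-equation modelling of concentration-response data.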

[2] = Cell Viability - LYMP1-003 - Assay at 24 hr (AID 963)
Summary of the method: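 Cytotoxicity is scored as a concentration-dependent fall in ATP-linked luciferase signal in human lymphoblastoid LYMP1-003 cells treated 24 hr at 37 C in complete culture medium.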

[3] = Cell Viability - LYMP1-003 - Assay at 40 hr (AID 964); note: series mostly up to about 92 µM; nearly all actives have a fitted effect of over 60% in size
From the text: NIH Chemical Genomics Center [NCGC]
NIH Molecular Libraries Screening Centers Network [MLSCN]
National Institutes of Environmental Health Sciences [NIEHS]
National Toxicology Program [NTP]
We have developed a 1536-well cell-based assay for quantitative high throughput screening (qHTS) against a number of cell lines to determine in vitro cytotoxicity of small molecules. This particular assay uses a human lymphoblastoid cell line (LYMP1-003) purchased from Coriell Institute for Medical Research.
NCGC Assay Protocol Summary:
The CellTiter-Glo luminescent cell viability assay (Promega) is a homogeneous method to measure the number of viable cells in culture. The end point readout of this assay is based on quantitation of intracellular ATP, an indicator of metabolic activity, using the luciferase reaction. […]
Using the CellTiter-Glo luminescent cell viability assay, the amount of cellular ATP was measured in the lymphoblastoid cell line with complete culture medium following compound treatment for 40 hours. […] Library compounds were measured for their ability to cause acute toxicity in the cell line, as reflected by a decrease in intracellular ATP levels, in a concentration-dependent manner. […] AC50 values were determined from concentration-response data modeled with the standard Hill equation. […]
8. Detection; Luminescence; Viewlux plate reader […]

[4] = Cell Viability - LYMP2-003 (AID 965);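 note: cells exposed to compounds for 24 h before reading; nearly all actives have a fitted effect of over 50% in size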
Summary of the method: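 Human lymphoblastoid LYMP2-003 cells, 2500/well, exposed to compounds for 24 h at 37 C in complete medium. Viability read as intracellular ATP by CellTiter-Glo luminescence; AC50 from Hill-equation fits of qHTS concentration-response data.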

[5] = Cell Viability - LYMP2-004 (AID 966); note: nearly all actives have a fitted effect of over 65% in size
Summary of the method: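 qHTS cytotoxicity: human lymphoblastoid line, 24 hr compound treatment, 37 C, complete medium. Viability read as cellular ATP via luciferase luminescence; tetraoctylammonium bromide served as positive control.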

[6] = Cell Viability - LYMP2-009 (AID 968); note: series mostly up to about 92 µM; nearly all actives have a fitted effect of over 55% in size
[7] = Cell Viability - LYMP2-011 (AID 969); note: nearly all actives have a fitted effect of over 60% in size
Summary of the method: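 In this qHTS cytotoxicity format, compounds are tested across concentrations on human lymphoblastoid cells in complete medium for 24 hours at 37 C. Viability is taken as cellular ATP measured by luciferase luminescence.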

[8] = Cell Viability - LYMP2-013 (AID 970); note: series mostly up to about 92 µM; nearly all actives have a fitted effect of over 55% in size
Summary of the method: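 Cytotoxicity is scored as a concentration-dependent drop in intracellular ATP in human lymphoblastoid cells after 24 hr compound exposure at 37 C. ATP is quantified by luciferase luminescence, and AC50 values come from Hill-equation modeling.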

[9] = Cell Viability - LYMP2-015 (AID 971); note: nearly all actives have a fitted effect of over 55% in size
Summary of the method: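 Cells are seeded at 2500 per well and incubated 5 hr at 37 C. Compounds are added across a concentration series for 24 hr at 37 C. CellTiter-Glo is added, and luminescence is read after 30 min at room temperature.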

[10] = Cell Viability - LYMP2-005 (AID 967); note: series mostly up to about 92 µM
Summary of the method: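 Human lymphoblastoid LYMP2-005 cells, 2,500 per well in complete medium, rested 5 h at 37C then compound-treated 24 h at 37C. Intracellular ATP read by CellTiter-Glo luminescence after 30 min at room temperature; AC50 from Hill-equation fits of concentration-response data.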

Measured: outcome

NC(=O)c1ccccc1
not listed: [10]
inactive: all other assays above

CC(=O)C(C)=O
inactive: all assays above
